Test results published in PubChem BioAssay (Tox21).
Inconclusive results are not listed. Unmarked numbers belong to inactive results. The call rests on the fitted dose curve; in most records, active means well fitted cell-killing curve with a large enough effect in the repeat runs; inconclusive means weak or mixed curves, or effect the other way; inactive means no such curve, though single readings can be large or run the other way.

test: qHTS assay to identify small molecule antagonists of the retinoid-related orphan receptor gamma (ROR-gamma) signaling pathway - cell viability counter screen (AID 1159520); conditions: Tet-on RORgamma CHO cells viability, ATP luminescence, 16 h; series mostly up to 92.4 µM; activity, negative = cytotoxicity: at the top concentration; further: nearly all actives have a fitted effect of over 50% in size
Text: U.S. Tox21 Program National Center for Advancing Translational Sciences [NCATS] NIH Chemical Genomics Center [NCGC] U.S. Environmental Protection Agency [EPA] National Institutes of Environmental Health Sciences [NIEHS] National Toxicology Program [NTP] U.S. Food and Drug Administration [FDA] Tox21 Assay Overview: Nuclear steroid hormone receptors are involved in many biological processes including inflammatory responses, cell proliferation, and apoptosis. Environmental factors or compounds disrupting these nuclear receptor pathways and gene expression may promote susceptibility to immunotoxicants and autoimmune diseases. One important group of these expression factors are the retinoid-related orphan receptors. To assess compounds that may interfere with the retinoid-related orphan receptor gamma (ROR-gamma) transcription factor, a cell-based luciferase assay was used. The CHO cell-based assay utilizes a TET-inducible ROR expression factor and ROR response element-LUC reporter gene. Reporter gene activity was induced using Doxycycline Hyclate and measured after 16 hr incubation. Tet-on ROR gamma CHO cells were used to screen against the Tox21 10K compound library for cytotoxicity by measuring the viability of the cells based on the quantitation of the ATP.
Tox21 Assay Protocol Summary: Tet-on ROR gamma CHO cells were dispensed at 1,000 cells in 4 uL of culture medium per well into white wall/solid bottom 1536-well plates using a Multidrop Combi (Thermo Scientific, Waltham, MA) dispenser. Following incubation at 37 C and 5% CO2 for 4 hr, 23 nL of compounds dissolved in DMSO, positive controls or DMSO only were transferred by a Pintool station (Kalypsys, San Diego, CA) and after 2 hr incubation at 37 C, one ul of 1 uM (final concentration) of Doxycycline Hyclate was added to all the wells by using a Flying Reagent Dispenser (FRD) (Aurora Discovery, San Diego, CA). After 16 hr incubation at 37 C and 5% CO2, 5 uL of CellTiter-Glo reagent (Promega Corporation, Madison, WI) was added to each assay plate using FRD. After 30 min incubation at room temperature, luminescence was quantified on a ViewLux plate reader (Perkin Elmer, Waltham, MA).
On the % scale 0 is the no-effect control and ±100 the full control effect.

SMILES | activity, negative = cytotoxicity
NC(Cc1ccc(F)cc1)C(=O)O (stereo not given) | 9.21% [at 8.39 µM]
CCCCNc1cc(C(=O)O)cc(S(N)(=O)=O)c1Oc1ccccc1 | 2.32% [at 42.5 µM]
CN1CCN(C2=Nc3ccccc3Oc3ccc(Cl)cc32)CC1 | 1.35% [at 42.5 µM]
COC(=O)/C=C(/C)N | -0.837% [at 42.5 µM]
CCCc1c2oc(C(=O)O)cc(=O)c2cc2c(=O)cc(C(=O)O)n(CC)c12 | 4.27% [at 42.5 µM]
Cc1ccccc1C(=O)Nc1ccc(C(=O)N2CCCC(O)c3cc(Cl)ccc32)c(C)c1 (stereo not given) | -8.7% [at 42.5 µM]
CC(C)C[C@H](NC(=O)OCC1c2ccccc2-c2ccccc21)C(=O)O | 1.39%
CN1CCN(c2c(F)cc3c(=O)c(C(=O)O)cn4c3c2SCC4)CC1 | 1.25% [at 42.5 µM]
CCCOCCC | 1.6%
CCOC(=O)COc1ccc2c(c1)CC(NCC(O)c1cccc(Cl)c1)CC2 (stereo not given) | -19.5%
Nc1ccc(Oc2ccc(N)c(N)c2)cc1 | 2.2%
COc1ccc(S(=O)(=O)Nc2nnc(CC(C)C)s2)cc1 | -1.2% [at 42.5 µM]
CC(C)CCCCCCc1ccc(OCCOCCO)cc1 | 1.11%
CC(C)Nc1nc(N)nc(Cl)n1 | 7.27%
CC(C)(C)C1CCCCC1=O (stereo not given) | 3.72%
C=Cc1ccccc1 | -2.19%
COC(=O)C(C)O (stereo not given) | 2.98%
N#CSCC(=O)O | 2.07% [at 42.5 µM]
CCN1CC(CCN2CCOCC2)C(c2ccccc2)(c2ccccc2)C1=O (stereo not given) | -0.0788% [at 42.5 µM]
CCOc1ccc(NS(=O)(=O)c2ccc(N)cc2)nn1 | 0.764% [at 42.5 µM]

SMILES | activity, negative = cytotoxicity
CC(=O)O[C@H]1CC[C@@]2(C)C(=CC[C@@H]3[C@@H]2CC[C@]2(C)C(C(C)=O)=CC[C@@H]32)C1 | -3.86% [at 42.5 µM]
CC(C)(C)c1ccc(OC(=O)c2ccccc2O)cc1 | -0.23%
O=C(O)c1ccccc1Nc1cc(Cl)ccc1C(=O)O | -2.84% [at 19 µM]
CCOc1ccc2nc(N)sc2c1 | -20.6%
CC(C)=CCCC(C)CCOC=O (stereo not given) | -0.501%
CC(C)NC[C@@H](O)COc1cccc2ccccc12 | 0.0614% [at 42.5 µM]
C/C(=N\O)[C@@H](C)NCC(C)(C)CN[C@H](C)/C(C)=N/O | 0.438% [at 42.5 µM]
C1CSCCS1 | -5.84%
CCN(CC)C(=O)N(CC)CC | 0.246%
CC(C)O | 0.349%
CCN(CCCc1ccccc1)CCCc1ccccc1 | -5.04% [at 42.5 µM]
CCOC(=O)CS | -12.6%
CC1(C)O[C@@H]2C[C@H]3[C@@H]4CCC5=CC(=O)CC[C@]5(C)[C@@]4(F)[C@@H](O)C[C@]3(C)[C@]2(C(=O)CCl)O1 | 5.08% [at 42.5 µM]
O=C1N(c2ccccc2)c2ccccc2C1(Cc1ccncc1)Cc1ccncc1 | 0.0491% [at 42.5 µM]
C=CC1CO1 (stereo not given) | 6.02%
CN1CCC[C@@H]1Cc1c[nH]c2ccc(CCS(=O)(=O)c3ccccc3)cc12 | 4.74% [at 42.5 µM]
CCC(=O)c1ccc2c(c1)N(CCCN(C)C)c1ccccc1S2 | -4.06% [at 42.5 µM]
O=C(C(Cl)Cl)N1CCOC12CCCCC2 | -2.06%
CS(=O)(=O)c1ccc([C@@H](O)[C@@H](CF)NC(=O)C(Cl)Cl)cc1 | -1.23% [at 42.5 µM]
CC1(O)CSC(C)(O)CS1 (stereo not given) | -2.66%
